In PubChem BioAssay AID1445 (SRMLSC, 2008) one finds inhibition data, which are given here for 61 compounds.

The whole screen tested about 220,000 compounds, of which about 910 (0.41%) were called active. Only a selection was taken, and actives are over-represented in it overall. Entries with a potency or affinity are not part of this list. A number with no mark means an inactive call.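 How the source made its calls: active means primary inhibition above the hit cutoff, then over 50% inhibition at one or more dose response concentrations (cut at about 23% in these data, passing the limit was not always enough); inconclusive means conflicting primary data, or primary hits not chosen for dose response; inactive means low primary inhibition, or under 50% at every dose.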

Chain of Aminopeptidase N (Plasmodium falciparum (isolate 3D7)) (O96935 whole entry, looked up): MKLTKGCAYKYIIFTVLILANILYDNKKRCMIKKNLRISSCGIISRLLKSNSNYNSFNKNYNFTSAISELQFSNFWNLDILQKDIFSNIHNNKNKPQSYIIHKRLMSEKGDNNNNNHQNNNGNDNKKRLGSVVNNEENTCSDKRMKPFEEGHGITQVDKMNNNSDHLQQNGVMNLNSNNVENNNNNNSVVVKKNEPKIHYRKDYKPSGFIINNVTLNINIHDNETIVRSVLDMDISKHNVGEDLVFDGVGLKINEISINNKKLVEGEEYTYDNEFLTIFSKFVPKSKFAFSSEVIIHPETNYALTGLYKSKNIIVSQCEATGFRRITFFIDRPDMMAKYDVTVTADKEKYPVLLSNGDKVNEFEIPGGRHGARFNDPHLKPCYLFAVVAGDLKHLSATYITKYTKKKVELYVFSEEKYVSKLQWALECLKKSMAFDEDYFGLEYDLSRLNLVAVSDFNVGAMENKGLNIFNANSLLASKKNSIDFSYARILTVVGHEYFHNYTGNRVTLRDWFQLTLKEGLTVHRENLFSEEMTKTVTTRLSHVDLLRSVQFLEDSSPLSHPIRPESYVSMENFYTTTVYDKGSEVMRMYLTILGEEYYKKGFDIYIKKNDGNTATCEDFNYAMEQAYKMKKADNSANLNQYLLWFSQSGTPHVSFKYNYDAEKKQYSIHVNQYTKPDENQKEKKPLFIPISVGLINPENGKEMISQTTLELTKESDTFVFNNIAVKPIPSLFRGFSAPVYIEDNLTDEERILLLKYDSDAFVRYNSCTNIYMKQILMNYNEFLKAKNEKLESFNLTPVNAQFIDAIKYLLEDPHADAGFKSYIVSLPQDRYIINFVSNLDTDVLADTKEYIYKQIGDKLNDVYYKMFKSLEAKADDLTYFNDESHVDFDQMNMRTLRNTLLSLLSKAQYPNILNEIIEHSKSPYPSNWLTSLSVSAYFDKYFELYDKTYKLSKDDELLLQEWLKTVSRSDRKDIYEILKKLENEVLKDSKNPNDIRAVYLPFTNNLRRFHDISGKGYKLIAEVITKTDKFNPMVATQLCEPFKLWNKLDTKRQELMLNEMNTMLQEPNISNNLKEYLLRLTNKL

The assay addresses Aminopeptidase N (Plasmodium falciparum (isolate 3D7)) (UniProt O96935). Kind of assay: P. falciparum M1AAP inhibitors, biochemical, fluorogenic H-Leu-NHMec substrate, 1536-well (AID 1445).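 Further: plate controls were DMSO full reaction for no effect and no enzyme background for full effect.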 The conditions noted are these: recombinant M1AAP, H-Leu-NHMec fluorogenic kinetic assay; at 30 µM, hits give high values unless noted.
On to `COc1cc(/C=C(\C#N)c2nc3ccc(C)cc3[nH]2)c([N+](=O)[O-])cc1OC`, for which the inhibition is 14.8%.

Turning to `COc1ccc(C(=O)N2CCCC(CCC(=O)NCc3ccc(F)c(F)c3)C2)cc1F` (stereo unspecified), the inhibition is 3.11%.

Regarding `CC1=NN(c2nc(-c3ccc(C)cc3)cs2)C(=O)C1N=Nc1ccc2ccccc2c1` (stereo unspecified), the inhibition was -4.56%.

Turning to `Cn1c(Cc2ccccc2)nnc1SCC(=O)NC1CCCCC1`, the inhibition was -1.27%.

As for `O=C(CSc1nc2ccccc2s1)NCCOc1ccc(Cl)cc1`, the inhibition is -0.05%.

With `CC(c1ccccc1)n1c(Cn2ncc3ccccc3c2=O)n[nH]c1=S` (stereo unspecified), the inhibition was 7.12%.

Regarding `CC(=O)N=c1sc2cc(C)ccc2n1C`, the inhibition was 3.39%.

With `N#Cc1c(NC(=O)Cn2c(=O)oc3ccccc32)oc(-c2ccccc2)c1-c1ccccc1`, the inhibition was 4.71%.

`COCCNC(=O)c1cc2c(=O)n3cccc(C)c3nc2n(Cc2ccncc2)c1=N`: the inhibition is 30.2%.

Regarding `CSc1ccccc1NC(=O)CN(C)CC(=O)NCc1ccccc1`, the inhibition was -1.28%.

For the compound `O=C1NC(=S)S/C1=C\c1coc2ccccc2c1=O`, the inhibition is 14.4%.

For `O=C(COc1cccc2cccnc12)N/N=C/c1ccccc1O`, the inhibition is -2.77%.

For the compound `CCCCn1c(SCC(=O)Nc2nccs2)nc2ccccc2c1=O`, the inhibition is 1.43%.

On to `CCCc1cc(=O)oc2cc(C)c(CN3CCCC3)c(O)c12`, for which the inhibition is 13.2%.

In the case of `CCc1nnc(NC(=O)CSc2nnc(CNC(=O)c3ccc(OC)c(OC)c3)o2)s1`, the inhibition was 0.34%.

Turning to `CC1CCN(S(=O)(=O)c2ccc(NC(=O)CCN3C(=O)c4ccccc4C3=O)cc2)CC1`, the inhibition was 4.02%.

`CCOc1cc(C)c(C(C)C)cc1S(=O)(=O)n1ccc(C)n1`: the inhibition was -2.68%.

Regarding `COc1ccc(NC(=O)Nc2cccnc2)c(OC)c1`, the inhibition is 2.93%.

On to `Cc1ccccc1CSc1nn2c(=O)c(C)nnc2s1`, for which the inhibition is 1.72%.

Consider `Cc1ccc(S(=O)(=O)NC(=O)NCCCCNC(=O)NS(=O)(=O)c2ccc(C)cc2)cc1`, for which the inhibition was 0.51%.

On to `O=C(NC(Cc1ccccc1)C(=O)O)c1ccc(S(=O)(=O)N2CCOCC2)cc1` (stereo unspecified), for which the inhibition is -4.36%.

Turning to `CCCCn1c(NC(=O)c2ccc(Br)o2)c(S(=O)(=O)c2ccccc2)c2nc3ccccc3nc21`, the inhibition was 8.47%.

Regarding `COc1ccc(S(=O)(=O)NCc2cc(-c3ccccc3Cl)no2)cc1`, the inhibition is 1.55%.

Consider `COC(=O)c1cccc(NC(=O)C2COc3ccccc3O2)c1C` (stereo unspecified), for which the inhibition was 3.13%.

Consider `C=CCN(C#N)c1nc(OC)nc(N2CCCC2)n1`, for which the inhibition was -0.65%.

Regarding `CC(C)CC(c1nnnn1CC1CCCO1)N1CCN(c2cccc(Cl)c2)CC1` (stereo unspecified), the inhibition is 31.4% (active).

Turning to `Cc1ccc(NC(=O)Nc2ccc(F)cc2F)c(OC(F)F)c1`, the inhibition was -3.74%.

For `O=C(N/N=C/c1cccnc1)c1ccccc1OCc1ccc(Cl)cc1`, the inhibition was -4.49%.

Regarding `CCOC(=O)C1=NN(c2ccccc2)C2=NC(C)=C(C(=O)OC)C(c3ccc(C)cc3)N12` (stereo unspecified), the inhibition is 8.08%.

`CCOC(=O)c1ccc(NC(=O)COc2ccc(S(=O)(=O)N3CCCC3)cc2)cc1`: the inhibition is 10.4%.

For the compound `COc1ccc(NC(=O)C(C)N2C(=O)c3ccccc3C2=O)cc1S(=O)(=O)N1CCOCC1` (stereo unspecified), the inhibition is 9.37%.

On to `CS(=O)(=O)NN1C(=O)c2ccccc2NC12CCCC2`, for which the inhibition was 6.27%.

`COc1ccccc1NC(=O)Cc1noc(CSc2nnc(C)n2C)n1`: the inhibition was -2.44%.

Turning to `CN1CCc2c(OCc3ccc(F)cc3)cccc2C1=O`, the inhibition is 3.15%.

With `COc1ccc(-c2nnc(SCC(=O)Nc3cc(F)ccc3C)o2)cc1`, the inhibition was -0.41%.

Regarding `Cc1nn(Cc2ccccc2)c(Cl)c1/C=C1\NC(=S)NC1=O`, the inhibition is 4.75%.

Regarding `O=C(/C=C/c1ccccc1Cl)N(Cc1ccccc1)C1CCS(=O)(=O)C1` (stereo unspecified), the inhibition is 0.49%.

For the compound `O=C(NCCc1ccccc1)c1nc2c(nnn2Cc2ccccc2Cl)c(=O)[nH]1`, the inhibition was -9.83%.

Consider `O=C(O)CC1S/C(=N/N=C/c2ccc(-c3ccc(Cl)cc3[N+](=O)[O-])o2)NC1=O` (stereo unspecified), for which the inhibition was 20.8%.

Take `CC(C)(C)c1ccc(C(=O)NNC(=O)c2ccc(Cl)cc2)cc1`: the inhibition is 0.45%.

As for `Cc1ccc(N=Nc2c(C)[nH]n(-c3ccccc3)c2=O)c(C)c1`, the inhibition is 3.7%.

Turning to `C/C(Cc1ccccc1)=N/NC(=O)CCCC(=O)N/N=C(/C)Cc1ccccc1`, the inhibition was 1.32%.

Regarding `O=C(CCN1C(=O)/C(=C/c2ccc(F)cc2)SC1=S)NNC(=O)c1ccncc1`, the inhibition was -9.67%.

As for `O=C(O)CC(c1ccc(Cl)cc1)n1cccc1` (stereo unspecified), the inhibition is 8.45%.

For `Cc1ccccc1NC(=O)c1ccc(S(=O)(=O)N(C)C)cc1`, the inhibition is 0.67%.

On to `CC(=O)c1ccc(NC(=O)CSc2nnc(-c3ccco3)c(-c3ccco3)n2)cc1`, for which the inhibition was 9.65%.

For `COCCCNc1nc2ccccc2[nH]c1=O`, the inhibition is 7.88%.

For `O=C(CO/N=C/c1c(Cl)cccc1Cl)NNC(=O)c1cccc(Cl)c1`, the inhibition was 0.37%.

Turning to `CCCOc1ccc(C2c3c(oc4ccccc4c3=O)C(=O)N2CCCN2CCOCC2)cc1` (stereo unspecified), the inhibition is 4.5%.

`COc1cc(/C=C(\C#N)c2nc3ccccc3[nH]2)ccc1OC(=O)c1ccco1`: the inhibition is 7.39%.

For the compound `CN1c2ccsc2C(O)=C(C(=S)Nc2ccccc2)S1(=O)=O`, the inhibition is 7.91%.

For `CC(=O)Nc1ccc(/C=N/NC(=O)c2cc3cc(C)ccc3nc2C)cc1`, the inhibition was 2.63%.

Consider `CC(C)CN(C(=O)CSc1nnc2ccccn12)c1c(N)n(CC(C)C)c(=O)[nH]c1=O`, for which the inhibition was 6.58%.

`O=C(Nc1ccc(O)cc1C(=O)O)c1ccc2c(c1)C(=O)N(Cc1ccco1)C2=O`: the inhibition is 15.1%.

Regarding `CCCS(=O)(=O)N1CCCC(C(=O)c2cccc(Cl)c2)C1` (stereo unspecified), the inhibition is 2.05%.

`COc1cccc(NC(=O)C2CCN(S(=O)(=O)c3ccc4c(c3)OCCO4)CC2)c1`: the inhibition is 43% (active).

Turning to `CC(C)c1ccccc1NC(=O)CNCCc1ccc(C(F)(F)F)cc1`, the inhibition was 4.1%.

As to `O=C(CNC(=S)N(Cc1ccccc1)Cc1cccnc1)NCCc1ccccc1`, the inhibition was -4.94%.

As for `CCCCN1C(=O)C(O)=C(C(C)=O)C1c1ccccc1[N+](=O)[O-]` (stereo unspecified), the inhibition is -0.46%.

Regarding `COc1ccc(NC(=O)CSc2c(C)n[nH]c2C)cc1`, the inhibition was 0.25%.

With `CCOC(=O)c1ccc(NC(=O)CSc2nc3ncccc3[nH]2)cc1`, the inhibition was 15.1%.
